A selection: hits, their analogues and other compounds. The true share with any hit is near 19%.
HT1080 IDH1KD tx = kills HT-1080 cells with IDH1 knockdown | HT-1080 IDH1 knockdown viability, ATP luminescence, 48 h | actives 2% (n = 360,000) | Potency, µM (titrated, usually from 46.1 µM), hits mostly cytotoxic
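% activity derives from luminescence (CellTiter-Glo), normalised to DMSO and no-cell wells. HT-1080-IDH1KD cells, 750/well, had 48 h compound exposure at 37 °C.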
TDP1 cell CPT = DT40-hTDP1 cell growth loss with CPT. Potency, µM (top dose mostly 46.2 µM), most hits filed as inhibitors. actives 12% (n = 420,000). chicken DT40 Tdp1-/-;hTDP1 cells + 20 nM CPT, ATP luminescence, 48 h; note: nearly all actives have a fitted effect of over 55% in size
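Chicken DT40 Tdp1-/- cells stably complemented with human TDP1 were seeded at 400 cells/well in medium containing 20 nM camptothecin, exposed to pin-transferred compounds, and grown at 37 °C for at least 48 hr. Viability was read as ATP luminescence.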
TDP1 cell noCPT = qHTS for Inhibitors of human tyrosyl-DNA phosphodiesterase 1 (TDP1): qHTS in cells in absence of CPT; actives 15% (n = 420,000); AID 686978, 2013; DT40 Tdp1-/- hTDP1 cells, no CPT, ATP luminescence, 48 h; Potency, µM (series often up to 46.2 µM), usual class: inhibitors; note: nearly all actives have a fitted effect of over 55% in size
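Growth kinetics read by CellTiter-Glo luminescence after ≥48 hr at 37 °C. Cells: DT40 Tdp1-/- stably carrying human TDP1, 400 per well, compound exposure in the absence of CPT (DMSO vehicle).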
IL1B secr inh = blocks inflammasome-driven IL-1 beta release. THP-1 LPS/ATP IL-1B secretion, AlphaLISA, 16 h; hits give low values. activity change, % at 57.5 µM. actives 4.7% (n = 360,000). AID 743279; in the data active = activity change below about -50%; inconclusive = mostly about -30% to -49%
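THP-1 cells pretreated 1 hr with compounds (up to 57.5 uM final), then stimulated with LPS (250 ng/mL final) plus ATP (1.25 mM final); secreted IL-1B measured by AlphaLISA after 16 hr, decreased signal indicating inhibition.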
ELG1 repair inh = blocks ELG1-dependent DNA repair in HEK293T cells; actives 2.3% (n = 330,000); HEK293T ELG1-luciferase reporter, luminescence, 16 h; DNA damage induced by 5-fluorouridine; Potency, µM (doses to about 46.1 µM), most hits filed as inhibitors; AID 504467; note: nearly all actives have a fitted effect of over 55% in size
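HEK293T cells expressing luciferase-tagged ELG1 (2,000/well) received 5-Fluorouridine plus compound or DMSO for 16 hr at 37 °C. Luciferase was read by ONE-Glo luminescence after 30 min at room temperature.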
HT1080-NT tox = kills 2HG-producing HT-1080-NT fibrosarcoma cells; Potency, µM (highest dose often 46.1 µM), hits mostly cytotoxic; actives 1.6% (n = 360,000); HT-1080-NT fibrosarcoma viability, CellTiter-Glo ATP luminescence, 48 h; AID 686970;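 note: NT is the 2HG producing partner of a matched IDH1 knockdown line; nearly all actives have a fitted effect of over 55% in size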
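HT-1080-NT; 750 cells/well; 5% FBS RPMI; 48 h compound, 37 degrees C; CellTiter-Glo luminescence; curve fitting and curve-class assignment.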
A number is an active result; . = inactive; ? = inconclusive; / = no result given; ! = repeats disagree. Unless noted, calls come from the whole dose curve; as a rule, active = well fitted curve in the direction sought with a large enough effect; inconclusive = small, poorly fitted or top-dose-only effect, or another doubt; inactive = no such curve, though single readings can be large; an effect the other way counts as inactive or inconclusive.

SMILES	HT1080 IDH1KD tx	TDP1 cell CPT	TDP1 cell noCPT	IL1B secr inh	ELG1 repair inh	HT1080-NT tox
O=C(Nc1ccc(F)c(Cl)c1)[C@@H]1O[C@H](CO)[C@H](O)[C@H](O)[C@H]1O	.	.	.	.	/	.
CC1C(=O)N(Cc2cn(Cc3ccco3)nn2)CCS(=O)(=O)N1Cc1ccc(-c2ccccc2)cc1 (configuration not stated)	.	?	18µM	.	/	.
COc1ccc(CCNC(=O)CCCn2c(=O)c3ccccc3n(Cc3c(C)cc(C)cc3C)c2=O)cc1OC	/	.	.	/	/	/
COc1cc(Cl)ccc1OCc1cc(C(=O)N2CCCCC2c2cccnc2)no1 (configuration not stated)	.	5.8µM	?	.	.	.
CC(=O)c1ccc(S(=O)(=O)Nc2cccc(-n3cnnn3)c2)cc1	.	.	.	.	.	.
COc1cc(CNCc2ccccc2)c(Br)cc1OC1CCCC1	?	?	?	-54.9	?	?
Cc1c(C(=O)Nc2ccc3c(c2)OCCO3)sc2ncnc(N3CCCCC3C)c12 (configuration not stated)	.	?	14.6µM	?	?	.
O=S(=O)(NCCN1CCOCC1)c1ccc2c(c1)OCCO2	.	.	.	-74	.	.
CC(C)(C)C(=O)N1CCN(c2ccc(NC(=O)c3ccco3)cc2)CC1	.	.	.	?	.	.
CCOc1ccccc1NC(=O)Cn1c(=O)n(Cc2ccccc2)c(=O)c2cccnc21	/	.	.	/	/	/
CCOc1ccccc1NC(=O)CCS(=O)(=O)c1ccc2c(c1)oc(=O)n2C	/	.	.	/	/	/
Cc1onc(-c2ccccc2Cl)c1C(=O)Nc1sc2c(c1C(N)=O)CCC(C)C2 (configuration not stated)	.	.	.	-51	?	.
Oc1ccc2c(c1)OCC1(O)Cc3cc(O)c(O)cc3C21 (configuration not stated)	.	6.51µM	6.51µM	.	/	.
Cc1ccc(-n2nc(C)c(C3(O)C(=O)N(C)c4ccccc43)c2N)cc1 (configuration not stated)	.	?	?	.	.	.
Cc1cccc(N(C)C(=O)C2CCC(CNS(=O)(=O)c3cccc4nsnc34)CC2)c1 (configuration not stated)	/	?	.	/	/	/
Cc1ccccc1NC(=O)c1ccc(F)c(S(=O)(=O)N2CCc3ccccc3C2)c1	/	.	?	/	/	/
CC(C)(CN1CCOCC1)NS(=O)(=O)c1ccccc1	.	.	.	.	.	.
COc1ccc(/C=C/C(=O)C23CC4CC(CC(C4)C2)C3)cc1CN1CCOCC1	?	?	18.4µM	-188.9	?	?
COc1cc2[nH]c3c(N4CCN(c5ccc(Cl)cc5)CC4)ncnc3c2cc1OC	?	18µM	18µM	.	.	?
O=C(N/N=C/c1cccc(F)c1)c1c(O)c2ccccc2[nH]c1=O	.	2.3µM	2.3µM	.	?	.
CCn1c(SC(C)C(=O)NCc2ccco2)nnc1-c1ccccc1 (configuration not stated)	/	.	.	/	/	/
Cc1cccc(C(=O)Nc2nnc(-c3cccnc3)o2)c1	?	?	?	.	.	.
COc1ccc2c(c1)-c1nc(NC(=O)c3ccc(OC)c(Br)c3)sc1CC2	/	?	8.2µM	/	/	/
Cc1cc(C)c2c(=O)cc(C(=O)Nc3sc4c(c3C#N)CCCC4)oc2c1	/	.	?	/	/	/
OC(c1ccc2c(c1)CN(Cc1cccc3nccnc13)CCO2)C1CCCCC1 (configuration not stated)	/	.	.	/	/	/
COc1cccc(CN(C)C(=O)c2cc(S(=O)(=O)N3CCN(c4ccccc4)CC3)ccc2Cl)c1	.	23µM	16µM	.	.	.
CCc1ccc(C(=O)c2cn(CC(=O)Nc3ccc4c(c3)OCO4)c3ccc(F)cc3c2=O)cc1	/	.	?	/	/	/
O=C(COc1ccc(-c2ccccc2)cc1)N1CCN(C(=O)c2cccs2)CC1	.	.	?	.	?	.
Cc1ccc(-c2cc3nc(-c4ccccc4)cc(NCCCO)n3n2)cc1	?	?	?	.	/	?
Cc1cc(C)n2nc(C(=O)OCC(=O)Nc3cc(S(=O)(=O)N4CCOCC4)ccc3Cl)nc2n1	.	.	.	.	/	.
